Screening results: PubChem, several laboratories
CYP2C9 act = activators of human CYP2C9. P11712. recombinant CYP2C9, luciferin-H conversion, luminescence; active compounds read high; factor 1 = untreated enzyme, 0 = blocked. activation factor at 5 µM. hit rate 1.4% among 96,000. AID 1024;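 active means activation factor of 2 or more for CYP2C9 at a 5 µM dose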;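 further: 0 = sulfaphenazole-blocked wells and 1 = vehicle-only wells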
Target sequence (P11712 whole entry, looked up): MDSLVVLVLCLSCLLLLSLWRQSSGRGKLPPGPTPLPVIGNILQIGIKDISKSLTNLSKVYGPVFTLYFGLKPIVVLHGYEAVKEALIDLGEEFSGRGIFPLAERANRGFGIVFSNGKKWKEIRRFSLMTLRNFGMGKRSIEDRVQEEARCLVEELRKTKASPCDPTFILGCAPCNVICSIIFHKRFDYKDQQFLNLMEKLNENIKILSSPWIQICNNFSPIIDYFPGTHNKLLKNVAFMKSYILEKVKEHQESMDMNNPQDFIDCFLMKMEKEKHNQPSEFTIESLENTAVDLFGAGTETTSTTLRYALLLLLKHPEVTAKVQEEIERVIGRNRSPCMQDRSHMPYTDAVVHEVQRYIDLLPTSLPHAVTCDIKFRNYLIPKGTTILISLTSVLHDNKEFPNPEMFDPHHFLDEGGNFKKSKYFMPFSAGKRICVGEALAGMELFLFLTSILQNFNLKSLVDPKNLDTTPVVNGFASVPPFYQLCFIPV
Plk1 PBD FP = Plk1 (human) PBD binding inhibition; Plk1 PBD phosphopeptide binding, fluorescence polarization; inhibition, %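 (tested at about 20 µM)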; hit rate 0.13% among 97,000; AID 693; in the data active means inhibition above about 34%, passing the limit was not always enough
CYP2C9 inh = human CYP2C9 inhibition | P11712 | CYP2C9 Supersomes, luciferin-H conversion, luminescence | inhibition, % at 5 µM | hit rate 20% among 96,000;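 active means blocking of liver enzyme CYP2C9 beyond about 50% at 5 µM, limit read from the data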
CYP2C19 inh = human CYP2C19 inhibition. P33261. CYP2C19 Supersomes, luciferin-H EGE luminescence, 30 min. inhibition, % at 5 µM. hit rate 21% among 96,000. AID 778;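 active means CYP2C19 inhibition above a set limit at 5 µM in the primary screen, cut at about 50% in these data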;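 further: plate controls were negative control wells for no effect and 2.5 mM tranylcypromine positive control for full effect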
PLK1 inh = inhibitors of human PLK1 kinase; P53350; recombinant PLK1 kinase, TR-FRET peptide phosphorylation; inhibition, % at 10 µM; hit rate 0.53% among 97,000; AID 619;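 active means inhibition of 50% or more in the single-concentration screen; inactive means inhibition below 50%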;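 further: 0% = DMSO max control and 100% = H-89 dihydrochloride min control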
CYP2C19 act = cytochrome P450 2C19 (human) activation. P33261. recombinant CYP2C19, luciferin-H EGE luminescence; active compounds read high; 0 = fully inhibited enzyme, 1 = untreated enzyme. activation factor at 5 µM. 96,000 tested, under 10 active. AID 1025;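 active means activation factor of at least 2 at 5 µM in the primary screen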;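 further: 0 = wells with 2.5 mM tranylcypromine and 1 = vehicle-only wells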
An asterisk follows results filed as active; nt = not tested or not shown. Only some compounds are listed: those with a hit (about 28% of all), similar ones and a draw of the others.

SMILES	CYP2C9 act	Plk1 PBD FP	CYP2C9 inh	CYP2C19 inh	PLK1 inh	CYP2C19 act
O=C(CNC(=O)C1CCCCC1)Nc1cc(Cl)cc(Cl)c1	0.8	-15.1	25.0	60.8*	-4.7	0.4
CN(C)S(=O)(=O)N1CCN(CC(O)COc2ccc3cc(Br)ccc3c2)CC1 (stereo not drawn)	0.4	18.4	57.8*	48.5	-8.8	0.5
O=C(C1CC1)N1CCC(c2nc(-c3ccc(S(=O)(=O)N4CCCC4)cc3)no2)CC1	0.6	-10.9	37.0	20.3	-11.7	0.8
CCOc1ccc2[nH]c(=O)c(C(c3nnnn3Cc3ccco3)N3CCCC(C)C3)cc2c1 (stereo not drawn)	0.2	9.5	78.6*	95.9*	-4.4	0
COC(=O)c1ccc(CSc2nc3c(cnn3-c3ccc(C)c(C)c3)c(=O)[nH]2)o1	nt	-2.1	nt	nt	-3.2	nt
COc1cccc(C(=O)OCc2ccccc2C#N)c1O	0.2	-9.7	75.9*	92.4*	-8.2	0.1
Cc1ccc(S(=O)(=O)N2CCN(C(=O)CSc3ncc(C(F)(F)F)cc3Cl)CC2)cc1	0.8	-15.8	24.4	29.1	-8.3	0.7
Cc1nn(Cc2ccccc2)c(C)c1NC(=O)c1cc(-c2cccs2)on1	0.4	-0.5	62.7*	28.2	-12.9	0.7
O=C(COC(=O)c1ccccc1Cl)Nc1nccs1	0.9	18.8	11.4	18.9	-9.1	0.8
Cc1onc(-c2ccccc2)c1C(=O)Nc1nc2c(s1)CCCC2	0.5	-26.8	46.1	27.5	-14.4	0.7
CCCCNS(=O)(=O)c1ccc(NC(=O)c2c(-c3ccccc3Cl)noc2C)cc1	0	-8.4	100.3*	82.6*	1.9	0.2
COc1ccc2[nH]c(=O)c(CN(Cc3ccco3)C(c3nnnn3Cc3ccccc3)C(C)C)cc2c1 (stereo not drawn)	0.3	14.7	70.4*	43.6	-3.3	0.6
COc1nc(OC)nc(N2CCC(NC(=O)C(Cc3ccc(C(C)C)cc3)NC(C)=O)CC2)n1 (stereo not drawn)	0.4	4.9	57.1*	36.2	-5.9	0.6
CCCCCCNC(=O)c1c(O)c2ccccc2[nH]c1=O	0.7	-12.6	27.7	18.0	-4.5	0.8
Cc1cc(C(=O)OCC(=O)N2CCOCC2)c2ccccc2n1	2*	-9.4	-98.3	12.1	2.7	0.9
Cc1ccc(C(=O)NC(=S)Nc2cc(-c3nc4ccccc4s3)ccc2C)cc1	0.7	42.3	30.9	25.3	-7.3	0.7
Brc1ccc(-c2nnc3n2-c2ccccc2CC3)cc1	0.4	nt	62.6*	86.2*	nt	0.1
C=CCOc1c(Br)cc(CNc2ccc(NC(=O)CCC)cc2)cc1OCC	0.3	10.4	70.9*	53.9*	-16.8	0.5
Cc1sc(NC(=O)c2ccc(OCC(C)C)cc2)c(C(N)=O)c1-c1ccc(Cl)cc1Cl	0.3	-7.8	68.5*	12.2	-23.5	0.9
O=C(CSc1nnc(COc2ccc(Cl)cc2)o1)N1c2ccccc2CCc2ccccc21	0.3	-36.7	74.1*	27.5	-3.8	0.7
CC(=O)NCc1ccc(C(=O)CSc2nnc(-c3ccncc3)n2Cc2ccccc2)o1	nt	13.2	nt	nt	-5.9	nt
CN(C)c1ccc(S(=O)(=O)c2ccc(Cl)cc2)cc1	1.1	24.6	-5.3	20.1	2.0	0.8
CC1CN(S(=O)(=O)c2cccs2)CC(C)O1 (stereo not drawn)	1	-14.6	1.8	35.1	-8.2	0.6
Nn1c(SCC(=O)Nc2ccc3c(c2)OCO3)nnc1-c1cccc(Cl)c1	0.9	-8.4	12.3	-16.1	-4.1	1.2
Cc1onc(-c2ccccc2Cl)c1C(=O)Nc1ccc(-n2nncc2C(C)(C)C)cc1	1	3.0	4.3	47.8	-3.9	0.5
SMILES	CYP2C9 act	Plk1 PBD FP	CYP2C9 inh	CYP2C19 inh	PLK1 inh	CYP2C19 act
O=C(NC1CCCCC1)C(c1ccccc1)N(Cc1ccc2c(c1)OCO2)C(=O)c1cnsn1 (stereo not drawn)	nt	-36.3	nt	nt	4.5	nt
Cc1cc(Cl)ccc1OC(C)C(=O)NCCCCc1ccccc1 (stereo not drawn)	0.4	0.1	55.9*	44.7	-6.0	0.6
COc1cccc(C(=O)O/N=C(\N)c2ccncc2)c1	0.3	20.3	70.3*	82.3*	-0.9	0.2
CCN1CCN(C(c2ccccc2F)c2nnnn2Cc2ccc3c(c2)OCO3)CC1 (stereo not drawn)	0.9	4.8	11.4	30.2	-2.6	0.7
CCOC(=O)c1c(NC(=O)CN2CCN(c3ccc(Cl)cc3)CC2)sc(C)c1C	0.7	15.4	28.4	-4.8	-7.8	1
CCC(NC(=O)N(Cc1ccccc1)Cc1ccc2c(c1)OCO2)(C(F)(F)F)C(F)(F)F	0.1	-27.2	93.7*	99.8*	-6.8	0
CCOC(=O)C1CCN(Cc2cnc(Oc3ccc(C(C)(C)C)cc3)s2)CC1	0.6	-17.9	36.6	39.8	-11.4	0.6
Cc1ccc(C(=O)CSc2nc(C)cc(C)c2C(N)=O)cc1	0.4	17.4	60.4*	76.6*	-2.9	0.2
CC1Cc2ccccc2N1S(=O)(=O)c1cnc[nH]1 (stereo not drawn)	0	nt	98.0*	91.6*	nt	0.1
N#Cc1nc(COc2ccc(F)cc2)oc1NCCN1CCOCC1	0.8	3.0	17.6	20.6	-9.5	0.8
COc1ccccc1NC(=O)CN1CCN(CC(=O)Nc2ccc(F)cc2)CC1	0.7	nt	26.2	87.7*	nt	0.1
CC1CN(CCc2ccccc2)c2nc3c(c(=O)[nH]c(=O)n3C)n2C1 (stereo not drawn)	0.4	-11.4	56.6*	73.5*	-5.9	0.3
Cc1ccc(-c2nnn(CC(=O)N(c3ccc(F)cc3)C(C(=O)NC3CCCC3)c3ccco3)n2)o1 (stereo not drawn)	1	nt	3.5	10.2	nt	0.9
CCOc1ccc(-c2nc(N)ncc2Oc2cccc(OC)c2)c(O)c1	1	-6.6	-4.3	0.7	-7.4	1
C=CCSc1nc2c(c(=O)n(C)c(=O)n2C)n1CC	1	-1.3	2.1	14.4	-6.5	0.9
CC(C)COc1ccc(CSCCNC(=S)Nc2ccccc2)cc1	0.4	23.6	58.3*	35.6	-11.7	0.6
O=C1C(c2ccnc3ccccc23)=C(O)c2ccccc21	nt	-8.8	nt	nt	-7.8	nt
C=CCn1c(SC(C)C(=O)NCc2ccc3c(c2)OCO3)nnc1C1CCCCC1 (stereo not drawn)	0.4	nt	57.1*	56.1*	nt	0.4
Cc1[nH]nc2c1C(c1ccc(F)cc1)C1=C(CC(C)(C)CC1=O)N2 (stereo not drawn)	0.8	6.1	19.2	26.3	-13.6	0.7
CN(C)CCNC(=O)c1ccc(CS(=O)(=O)c2ccc(Br)cc2)o1	nt	17.6	nt	nt	-3.9	nt
COc1ccc(OC)c(S(=O)(=O)N(C)CC(=O)Nc2cc(Cl)ccc2OC)c1	nt	-12.2	nt	nt	-13.1	nt
Cc1ccc(Nc2cc(=O)oc3ccccc23)c(C)c1	0.7	4.9	31.2	16.0	-6.7	0.8
CCC(Sc1ncccc1C(=O)OC(C)C)C(=O)N1CCOCC1 (stereo not drawn)	0.8	-21.8	21.3	5.7	4.2	0.9
CC(=O)NCCC(=O)Nc1sc2c(c1-c1nc3ccccc3[nH]1)CCCC2	0.4	-7.9	61.1*	36.5	-5.5	0.6
